Source: PubChem BioAssay
In the library only some 2.1% were active in any assay of this set; here they are far more common.
CTSL1 counter: cathepsin L1 inhibition, PFM18AAP counter-screen | 0.49% of 300,000 active | recombinant F. hepatica cathepsin L1, Z-Leu-Arg-MCA fluorescence | AID 1906 | inhibition, % at 5.96 µM;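 active means inhibition above the mean of all tested compounds plus 3 SD, set per screening campaign, cut at about 17% in these data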;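 further: 0% = plate median of test compound wells and 100% = 1 µM Z-Phe-Ala-diazomethylketone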
PfM18AAP inh: blocks P. falciparum M18 aspartyl aminopeptidase; recombinant PfM18AAP, H-Glu-NHMec fluorogenic cleavage; inhibition, % at 7.35 µM; 1.2% of 290,000 active;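 active means inhibition above the campaign mean inhibition over all tested compounds plus 3 SD, cut at about 28% in these data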;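 further: 0% = plate median of test compound wells and 100% = 2 mM ZnCl2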
Calb FLC: affects C. albicans growth with fluconazole; C. albicans CaCi-2 (fluconazole-resistant clinical isolate) + fluconazole, Alamar Blue growth, 48 h; growth inhibition, % (concentration not given with the values); 0.57% of 300,000 active; AID 1979;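 active means growth inhibition above about 58% in most replicates, limit read from the data, passing the limit was not always enough; inconclusive means exactly half the replicates above a set limit; inactive means most replicates below a set limit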;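 further: all wells also contain fluconazole at 8 µg/ml as a sub-toxic cotreatment; 0% = median of DMSO wells and 100% = median of geldanamycin control wells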
Rin1 Abl inh: inhibitors of human Rin1-Abl protein interaction; AID 588664; inhibition, % at 7.35 µM; TR-FRET Rin1/Abl binding, biochemical; 0.4% of 360,000 active; P00519+Q13671; in the data active means inhibition above about 5%, passing the limit was not always enough
Target sequence (P00519 whole entry, looked up): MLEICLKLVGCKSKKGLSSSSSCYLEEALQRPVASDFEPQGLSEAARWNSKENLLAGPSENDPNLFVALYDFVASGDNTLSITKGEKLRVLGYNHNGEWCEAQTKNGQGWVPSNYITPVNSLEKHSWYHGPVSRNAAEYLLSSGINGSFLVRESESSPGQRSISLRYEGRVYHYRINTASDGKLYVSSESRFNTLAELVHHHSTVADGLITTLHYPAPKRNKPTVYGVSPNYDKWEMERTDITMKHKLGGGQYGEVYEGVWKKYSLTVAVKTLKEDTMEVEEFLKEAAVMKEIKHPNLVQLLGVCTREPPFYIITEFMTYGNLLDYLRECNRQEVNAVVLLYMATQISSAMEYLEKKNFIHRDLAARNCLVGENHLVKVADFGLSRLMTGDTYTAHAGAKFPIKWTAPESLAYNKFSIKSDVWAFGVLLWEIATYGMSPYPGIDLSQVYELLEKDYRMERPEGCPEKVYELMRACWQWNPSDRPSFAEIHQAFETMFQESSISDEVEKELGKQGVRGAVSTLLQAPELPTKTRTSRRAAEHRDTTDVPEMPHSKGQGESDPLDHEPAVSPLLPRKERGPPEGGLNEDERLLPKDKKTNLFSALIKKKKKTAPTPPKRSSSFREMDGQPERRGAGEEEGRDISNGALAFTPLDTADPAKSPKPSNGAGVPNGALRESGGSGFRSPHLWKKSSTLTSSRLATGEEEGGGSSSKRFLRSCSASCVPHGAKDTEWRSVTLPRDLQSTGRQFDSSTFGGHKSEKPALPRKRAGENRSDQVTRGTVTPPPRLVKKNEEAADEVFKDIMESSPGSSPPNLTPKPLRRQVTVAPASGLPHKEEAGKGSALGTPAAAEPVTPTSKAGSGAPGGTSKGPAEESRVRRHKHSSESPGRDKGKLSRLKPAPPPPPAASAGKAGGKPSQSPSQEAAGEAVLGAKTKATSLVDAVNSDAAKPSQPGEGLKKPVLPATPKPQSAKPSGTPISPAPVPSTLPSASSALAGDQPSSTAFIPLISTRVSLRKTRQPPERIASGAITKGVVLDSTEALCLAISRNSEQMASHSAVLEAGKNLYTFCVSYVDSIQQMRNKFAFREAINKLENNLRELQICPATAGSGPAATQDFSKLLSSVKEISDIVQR
Target sequence (Q13671 whole entry, looked up): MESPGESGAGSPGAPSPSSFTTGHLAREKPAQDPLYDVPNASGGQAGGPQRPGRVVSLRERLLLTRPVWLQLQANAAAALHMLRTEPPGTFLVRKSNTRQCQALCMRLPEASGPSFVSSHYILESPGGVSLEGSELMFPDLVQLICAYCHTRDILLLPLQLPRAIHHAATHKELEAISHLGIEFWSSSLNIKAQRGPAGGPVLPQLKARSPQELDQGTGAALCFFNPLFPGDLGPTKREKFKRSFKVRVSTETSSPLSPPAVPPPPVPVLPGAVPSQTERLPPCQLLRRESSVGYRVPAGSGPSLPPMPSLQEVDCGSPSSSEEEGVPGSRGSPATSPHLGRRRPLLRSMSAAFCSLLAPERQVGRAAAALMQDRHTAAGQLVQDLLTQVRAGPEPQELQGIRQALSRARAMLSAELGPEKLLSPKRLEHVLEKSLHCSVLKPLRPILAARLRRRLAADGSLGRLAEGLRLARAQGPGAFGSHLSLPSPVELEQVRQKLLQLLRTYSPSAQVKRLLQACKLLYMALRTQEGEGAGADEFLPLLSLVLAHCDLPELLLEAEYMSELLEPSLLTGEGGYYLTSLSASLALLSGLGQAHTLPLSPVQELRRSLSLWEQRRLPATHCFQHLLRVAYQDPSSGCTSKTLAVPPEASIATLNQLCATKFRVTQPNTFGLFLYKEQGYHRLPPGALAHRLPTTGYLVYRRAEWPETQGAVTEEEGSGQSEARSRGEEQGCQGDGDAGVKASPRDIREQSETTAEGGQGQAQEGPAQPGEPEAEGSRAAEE
* marks the source's active call; other numbers are inactive results; ? = inconclusive; nt = no result shown.

SMILES | CTSL1 counter | PfM18AAP inh | Calb FLC | Rin1 Abl inh
COc1ccc(N(CC2CO2)S(=O)(=O)c2ccc(C)cc2)cc1 (centres undefined) | -1.8 | 3.7 | 2.5 | 1.0
O=C(Nc1ccc(Cl)cc1)Nc1ccccn1 | 1.6 | 1.3 | -1.1 | 0.2
CCOC(=O)N/N=C/c1cc(OC)c(O)c(OC)c1 | 2.3 | 10.7 | -1.6 | -0.3
CC1(C)CC(=O)C2=C(C1)NC(=S)C(C#N)C21CCCCC1 (centres undefined) | 0.5 | 28.9* | -2.5 | 3.4
Cc1ccc([N+](=O)[O-])cc1NC(=O)C1CCCC1 | 3.9 | -11.3 | 96.2* | 2.1
CC(=O)NC1=C(Nc2ccc(N(C)C)cc2)C(=O)c2ccccc2C1=O | 8.9 | 29.0* | -1.2 | -16.0
CC(C)CC(NC(=O)OC(C)(C)C)C(=O)NCc1ccccc1 (centres undefined) | 7.2 | -4.7 | -12.0 | -0.6
COC(=O)CSc1cc([N+](=O)[O-])ccc1NC(=O)OC | 18.6* | -5.6 | 39.0 | -0.8
CCCC(=O)NC(c1cccs1)c1cc(Cl)c2cccnc2c1O (centres undefined) | 1.3 | -9.0 | 86.1* | 5.6
CNC(=S)NNc1nncc2ccccc12 | -0.2 | 30.1* | 4.3 | 1.7
COc1ccc(NC(=O)NNC(=O)c2cc(C3CC3)nc3ccccc23)c(OC)c1 | 9.9 | -2.8 | 2.0 | -2.0
Cc1ccc(NS(=O)(=O)c2ccc(CCC(=O)NCCO)cc2)cc1 | -1.2 | 15.7 | 112.5* | -0.3
CC(C)=CCc1c2c(c(O)c3c(=O)c4c(oc13)-c1cc(O)c(O)cc1OC4C=C(C)C)C=CC(C)(C)O2 (centres undefined) | -1.9 | nt | 88.9* | nt
CC(=O)Oc1ccc(/C=C2\N=C(C3CCCCC3)OC2=O)cc1 | 23.1* | -2.0 | 3.0 | -3.2
O=C(Nc1ccccc1Cl)c1ccc(S(=O)(=O)NCC2CCCO2)cc1 (centres undefined) | -1.0 | -9.2 | -4.6 | -1.0
O=C(c1ccc(Cl)cc1)N1CCN(c2ccnc3cc(Cl)ccc23)CC1 | nt | 0.3 | 99.1* | -3.9
CCOC(=O)C1=C[C@@H](CC)N(S(=O)(=O)c2ccccc2)[C@H]1c1ccccc1 | nt | nt | nt | 4.8
Nc1c2c(nc3sc4c(c13)CCCCC4)CCCCC2 | 0.9 | -3.4 | 95.2* | -0.2
COc1ccc(C(=O)NC(=S)NNC(=O)c2cnccn2)cc1 | -1.0 | 0.4 | 118.4* | -2.5
COC1=C/C(=C/c2c(N)n3nc(CC(=O)N4CCCC4)sc3nc2=O)C=CC1=O | 7.5 | 3.2 | -4.5 | 2.4
C/C(CCC(=O)OC[C@H]1O[C@H](C#Cc2ccccc2)C=C[C@@H]1Oc1ccc(C)cc1)=N\O[C@@H](C)CN1CCCCc2nc(C)c(C)cc21 | nt | -8.0 | nt | nt
CCn1cnc2c1c(=O)n(Cc1ccc(C(=O)OC)cc1)c(=O)n2Cc1ccccc1 | -2.3 | 1.8 | -0.5 | 1.6
CC(=O)Nc1ccc(Nc2nc(-c3sc(NC(C)=O)nc3C)cs2)cc1 | -0.8 | 12.6 | -2.0 | 0.3
C/C(=N/NC(N)=S)c1cc2ccc(O)cc2oc1=O | 20.0* | 13.5 | 9.4 | -2.6
O=c1ccc2cc([N+](=O)[O-])c(CCO)cc2o1 | 0.6 | 5.6 | 18.6 | -0.1
SMILES | CTSL1 counter | PfM18AAP inh | Calb FLC | Rin1 Abl inh
CCNc1nc(SCC(N)=O)nc2sc3c(c12)CCN(C)C3 | nt | 28.6* | -2.4 | -1.9
COc1ccc(Cl)cc1NC(=O)CNc1ccccc1N1CCOCC1 | -0.6 | 1.3 | -19.8 | 1.5
CN(C)c1ccc(N/C=C/C(=O)C(C)(C)C)cc1 | -1.7 | 22.0 | 10.0 | -2.0
O=C(Oc1cccc(C(=S)N2CCOCC2)c1)c1ccccc1 | -7.3 | 28.5* | 13.5 | -2.6
O=c1[nH][nH]c(=O)c(Cl)c1Cl | nt | nt | nt | 4.7
O=C(NNc1cccc(Cl)n1)c1cccnc1Cl | -2.6 | 31.5* | 3.3 | -0.3
COc1ccc(C(=O)NC(=O)COC(=O)c2ccc3ncsc3c2)cc1 | -2.3 | 10.1 | -20.9 | nt
Cc1ccc(C)n1Cc1ccc(C(=O)O)cc1 | -6.0 | 8.7 | nt | 14.8*
Nc1nnc(SCC(=O)Nc2cccnc2Cl)s1 | 0.6 | nt | 7.9 | -0.8
O=C(CNS(=O)(=O)c1cccc(Br)c1)NCCCc1ccccc1 | 7.0 | -12.5 | 8.4 | 0.3
O=C(Nc1ccccc1)OCN1C(=O)c2ccccc2C1=O | 0.0 | -9.7 | 68.8* | -3.3
CCOC(=O)Cc1nn(Cc2ccc(Cl)cc2)c(=O)c2ccccc12 | 17.9* | -5.3 | -7.9 | 4.3
CCOC(=O)NC(N(O)c1cccc(Cl)c1)C(Cl)(Cl)Cl (centres undefined) | 2.1 | 31.2* | -28.1 | -0.8
O=[N+]([O-])c1ccc(CN2CCN(c3ccccc3)CC2)o1 | -2.8 | 4.7 | -14.6 | 4.5
CCC(C(=O)O)n1c2ccccc2c2cn[nH]c(=O)c21 (centres undefined) | -0.9 | -2.0 | 2.2 | -5.0
COc1ccc(Cc2ccccc2C(=O)O)cc1 | nt | nt | nt | 1.8
COc1ccc(Cl)cc1NC(=O)CN(C)C(=O)C1CC1 | nt | nt | nt | 1.3
CC1(C)Cc2ccccc2C(N/N=C/c2ccc([N+](=O)[O-])cc2)=N1 | 4.3 | 5.3 | 74.5* | -1.1
Cc1cc(C)c(S(=O)(=O)N2CCCOC2CNC(=O)C(=O)NCc2ccncc2)c(C)c1 (centres undefined) | -2.3 | 0.0 | ? | 1.7
O=C(NCCC(=O)N1CCN(C(=O)c2ccco2)CC1)c1ccccc1Cl | nt | nt | nt | 1.2
COc1ccc(C)cc1Nc1n[n+](-c2ccccc2)c(-c2ccc(N(C)C)cc2)s1 | 3.5 | 6.1 | 104.9* | -0.3
Cc1ccc(NC(=O)c2sc(Cl)nc2C)c(C)c1 | -0.9 | -2.6 | -0.8 | -1.9
CCCCn1[nH]c(-c2ccccc2)cc1=O | -1.9 | 30.1* | 0.3 | -4.1
Fc1ccc(/C=N/NC(=S)Nc2ccc(Cl)cc2Cl)cc1 | -0.3 | 2.4 | 0.2 | -3.4
CCN1C(=O)C(O)(CC(=O)/C=C/C=C/c2ccccc2)c2ccccc21 (centres undefined) | 21.6* | 8.3 | -5.2 | -3.4
SMILES | CTSL1 counter | PfM18AAP inh | Calb FLC | Rin1 Abl inh
Cc1cc(/C=N/n2cnnc2)c(C)n1-c1cccc(Cl)c1 | -1.4 | 28.7* | -1.0 | -1.4
Cc1conc1NC(c1cccs1)c1ccc2cccnc2c1O (centres undefined) | -0.2 | 12.4 | 87.3* | nt
COc1ccc(/C=C(\C#N)C(=O)c2cccn2C)cc1 | 1.1 | 3.8 | 0.3 | 1.3
Cc1ccc2sc(N(CCCN(C)C)C(=O)CCS(=O)(=O)c3ccccc3)nc2c1C | 40.2* | -9.9 | -6.1 | -2.6
CC(C)CCOP(=O)(c1ccc(N(C)C)cc1)C(Nc1ccccc1)c1ccc(N(C)C)cc1 (centres undefined) | 2.9 | 6.4 | -4.9 | 1.9
CNC(=O)[C@H](C)[C@@H]1C[C@@]1(C)[C@@H](NC(=O)OCc1ccccc1)c1ccccc1 | 18.4* | -7.7 | -3.6 | -0.5
Cc1ccc(-n2c(C)cc(/C([O-])=C(/C(=S)Nc3ccc(F)c(Cl)c3)[n+]3ccccc3)c2C)cc1 | -0.1 | 8.8 | 110.1* | -1.2
